# From PubChem BioAssay (NCATS)
# Results filed as inconclusive are left out. Values without a mark were called inactive. The source made the active and inactive calls. Calls follow the shape of the dose curve; as a rule, active = well fitted inhibition curve with a large enough effect; inconclusive = small, poorly fitted or top-dose-only effect; inactive = no such curve, though single readings can be large or run the other way. Where a SMILES comes first, the peptide text is derived from it.
# Assay: qHTS to identify inhibitors of the type 1 interferon - major histocompatibility complex class I in skeletal muscle: primary screen against the NCATS Mechanism Interrogation Plate v5.0 (MIPE) Libary (AID 1347411); also: nearly all actives have a fitted effect of over 65% in size;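 as to activity change, negative = inhibition: plate controls were vehicle for no effect and reference inhibitor for full effect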
# Conditions: iHSKM cells + IFN-b, HiBiT-tagged MHC-I luminescence, 24 h; series mostly up to 45.8 µM; activity change, negative = inhibition: at the top concentration
# Description: Assay Submitter (PI): Travis B. Kinder Ph.D. & James Inglese Ph.D.
# Assay Development and Screening Technology Laboratory (ADST)
# National Center for Advancing Translational Sciences (NCATS), Rockville, MD
# National Institute of Health (NIH), Bethesda, Maryland
# Idiopathic inflammatory myopathies, collectively referred to as myositis, are a group of rare autoimmune diseases characterized by skeletal muscle inflammation, weakness, and usually accompanied by systemic pathologies of the skin, lungs, or vasculature. Current immunosuppressive therapies and glucocorticoids are often not curative and are accompanied by harsh side effects, especially in children with juvenile myositis. We initiated a drug repurposing and development program to identify more targeted, less toxic therapeutics to treat myositis. Although its cause is not known, muscle from a subset of patients have an abundance of the inflammatory type 1 interferon (IFN) and a down-stream product major histocompatibility complex class I (MHC class I), which are both thought to contribute to damage and weakness. We conducted quantitative high throughput screening on 6,576 compounds (4,679 unique) through a series of cell-based assays to identify those that inhibit the IFN-stimulated expression of MHC class I in muscle precursor cells (myoblasts). The compound identification and evaluation strategy utilized a primary screen with reporter-tagged MHC class I in genome-engineered myoblasts, ATP content counter screen for viability, HLA-ABC immunofluorescence secondary screen, and HLA-B RT-qPCR tertiary screen.
# The primary screen utilized CRISPR/Cas9 genome-engineering of immortalized human myoblasts, C25cl48, where a pro-luminescent reporter HiBit was fused to the C-terminus of endogenous MHC class I allele HLA-B*08:01 (HLA-B HiBit myoblasts). HiBit is an 11 amino acid fragment of NanoLuc luminescent reporter (Promega Corporation), and when complexed to the larger LgBit fragment, the reconstituted enzyme produces light in the presence of furimazine substrate (Schwinn et al., 2018). Briefly, HLA-B HiBit myoblasts were plated into 1536-well plates, treated with 4.0 ng/ml human IFN-beta and 2,480 compounds from the NCATS Mechanism Interrogation Plate v5.0 (MIPE5.0) in an 11-point, 1:3 titration with a high final concentration of 46 uM. After 24 hrs of treatment, cells were assayed by Nano-Glo HiBiT Lytic Detection System (Promega) and luminescence measured by a ViewLux 1430 Ultra HTS (Perkin Elmer).
# Schwinn MK, Machleidt T, Zimmerman K, Eggers CT, Dixon AS, Hurst R, Hall MP, Encell LP, Binkowski BF, Wood K V. 2018. CRISPR-Mediated Tagging of Endogenous Proteins with a Luminescent Peptide. ACS Chem Biol 13:467-474. doi:10.1021/acschembio.7b00549
# PROTOCOL TABLE (as described by Inglese et al., 2007)
# SEQUENCE No. (e.g., 1, 2, 3, etc.); […] (e.g., Cells, Incubation, Reagent, etc.); VALUE; DESCRIPTION
# 1a; Cells; 5 uL; Use a Multidrop Combi (Thermo Scientific) to seed 300 cells/well into 24 Greiner 1536 well white/solid bottom, high base, TC plates in 5 ul/well of iHSKM growth medium (GM) without dexamethasone into columns 1+2. Add metal lids with gas-exchange holes
# 1b; Cells; 5 uL; Use a Multidrop Combi (Thermo Scientific) to seed 300 cells/well into 24 Greiner 1536 well white/solid bottom, high base, TC plates in 5 ul/well of iHSKM GM without dexamethasone + 4 ng/ml IFN-b into columns 3 - 48. Add metal lids with gas-exchange holes
# 2; Incubate; 1 hr; Incubate at 37 C, 5% CO2, 95% RH
# 3; Compounds; 23 nl; Use Pin Tool (Wako) to transfer DMSO control, ruxolitinib IFN-b inhibitor control [High Concentration = 80 uM final, 16-pt, 1:2 in duplicate], and library compounds in DMSO
# 4; Incubate; 24 hrs; Incubate at 37 C, 5% CO2, 95% RH
# 5; Dispense; 2.5 ul; Use BioRAPTR FRD (Beckman Coulter) to add HiBit lytic reagent
# 6; Incubate; 10 min; Incubate in the dark at ambient temperature for lysis
# 7; Detector; 5 sec; Measure luminescence with ViewLux 1430 Ultra HTS (Perkin Elmer). […]
# Potency is read from the fitted curve at half-maximal effect.
SMILES,"activity change, negative = inhibition",Potency
O=C(C[C@@H]1C/C=C\CCC(=O)O[C@H](c2ccccc2)CNC1=O)NCc1ccc(Cl)cc1,28%,
CCn1c(=O)c2c(nc(/C=C/c3ccc(OC)c(OC)c3)n2C)n(CC)c1=O,-24%,
Cc1nc(C)c(CN2CCN(C(c3ccc(F)cc3)c3ccc(F)cc3)CC2)nc1C,-1.39%,
CCOc1cc(/C=C2/C(=O)N(c3ccccc3)N=C2C)cc(Cl)c1OCC(=O)OC,-7.33%,
N[C@@H](CCC(=O)O)C(=O)N[C@@H](Cc1c[nH]c2ccccc12)C(=O)O (H-Glu-Trp-OH),17.8%,
CCc1cnn2c(NCc3ccc[n+]([O-])c3)cc(N3CCCC[C@H]3CCO)nc12,,0.0052 µM (active)
CCn1c(=O)c(-c2ccc(-c3cncc(C)n3)cc2Cl)cc2cnc(NCCC3CCN(C)CC3)nc21,-29.5% [at 5.1 µM],
N=C(N)c1ccc2nc(-c3cc(CC(=O)N[C@@H](CC(=O)O)C(=O)O)cc(-c4cc(S(N)(=O)=O)ccc4O)c3O)[nH]c2c1,-6.4%,
CN1CCN(c2ccc3nc(-c4cc(C(C)(C)C)c(OCCCC(=O)NCCCN=[N+]=[N-])c(C(C)(C)C)c4)[nH]c3c2)CC1,,13.1 µM (active)
O=C(O)C[C@H]1CCc2c1[nH]c1ccc(OCc3ccc(C4CCCC4)c(C(F)(F)F)c3)cc21,-24.8%,
CCNCCS(=O)(=O)NC[C@@]1(c2ccccc2)SC(NC(=O)C(C)(C)C)=NN1C(=O)C(C)(C)C,-2.74%,
Cc1ccc(NC(=O)[C@H]2CCCN(C(=O)c3c(C)cccc3F)[C@H]2c2ccc(NC3CCCC3)cc2)cc1C(F)(F)F,11.4%,
C[C@@H]1C[C@H](N)C[C@H](c2ccncc2NC(=O)c2ccc(F)c(-c3c(F)cccc3F)n2)C1,,26.2 µM (active)
Cc1ncsc1-c1ccc([C@H](C)NC(=O)[C@@H]2C[C@@H](O)CN2C(=O)[C@@H](NC(=O)COCCCOCCNC(=O)C[C@@H]2N=C(c3ccc(Cl)cc3)c3c(sc(C)c3C)-n3c(C)nnc32)C(C)(C)C)cc1,,0.208 µM (active)
CN1CCN(C(=O)[C@H]2[C@@H](C(=O)O)[C@H]3CC[C@@H]2O3)CC1,-7.67% [at 8.44 µM],
CN1C(=O)[C@@H](NC(=O)c2cc(Cc3ccccc3)on2)COc2ccccc21,-26.8%,
C[C@@H](Oc1ccc2[nH]nc(/C=C/c3cnn(CCO)c3)c2c1)c1c(Cl)cncc1Cl,,0.93 µM (active)
CN1C(=O)N[C@H](Cc2c[nH]c3c(Cl)cccc23)C1=O,-12.7%,
CO[C@H]1/C=C\C=C(\C)C(=O)NC2=CC(=O)C(NCCN(C)C)=C(C[C@@H](C)C[C@H](OC)[C@H](O)[C@@H](C)/C=C(/C)[C@@H]1OC(N)=O)C2=O,,0.0466 µM (active)
CN(C)C[C@@H]1CCn2cc(c3ccccc32)C2=C(C(=O)NC2=O)c2cn(c3ccccc23)CCO1,,4.66 µM (active)

SMILES,"activity change, negative = inhibition",Potency
O=c1[nH]nc2c3c(cccc13)NC(CN1Cc3ccccc3C1)=N2,-22.8%,
CN1C[C@@H]2c3ccccc3Oc3ccc(Cl)cc3[C@H]2C1,-8.03%,
Cc1cnc(NC(=O)c2cc(Oc3cnc(C(=O)N(C)C)nc3)c3cc(C)oc3c2)cn1,6.8%,
NS(=O)(=O)c1ccc(S(=O)(=O)Nc2cccc3c(Cl)c[nH]c23)cc1,-9.78%,
COc1ccc(CNC(=O)c2cc(-c3cncc(Cl)c3)cnc2-c2ccccn2)nc1OC,-3.83%,
CCO[C@@H]1OC(=O)C[C@@H]1NC(=O)[C@@H]1CCCN2C(=O)CC[C@H](NC(=O)c3nccc4ccccc34)C(=O)N12,-5.78%,
CC(=O)c1cc2c(o1)C(=O)c1ccccc1C2=O,,0.523 µM (active)
Cc1cc(C)cc(Oc2ccc(CNC(=O)[C@H](C)N)cc2C)c1,-8.28%,
CCC1CCCCN1C(=O)n1ncc(C(O)(c2ccccc2)c2ccccc2)n1 (stereo not given),-4.99%,
Cc1cc2cc(Oc3ccnc(Nc4cccc(CS(=O)(=O)NCCN(C)C)c4)n3)ccc2[nH]1,,13.1 µM (active)
CNC(=O)[C@@H](NC(=O)[C@H](CC(C)C)[C@H](O)C(=O)NO)C(C)(C)C,37.3%,
CC1(C)C(N(O)C(=O)Nc2ccc(Cl)cc2)N(c2ccc(Cl)cc2)C(=O)N1CC(=O)N/N=C/C=C/c1ccc([N+](=O)[O-])o1 (stereo not given),,14.7 µM (active)
CC(C)(O)CNc1ncc(-c2ccnc(Nc3ccncc3)n2)c(CC2CC2)n1,,16.5 µM (active)
CC(=O)N[C@H]1[C@H](O[C@@H]2c3ccc(c(Cl)c3)Oc3cc4cc(c3O[C@@H]3O[C@H](CO)[C@@H](O)[C@H](O)[C@H]3NC(=O)CCCCCCCC(C)C)Oc3ccc(cc3Cl)C[C@H]3NC(=O)[C@H](N)c5ccc(O)c(c5)Oc5cc(O)cc(c5)[C@H](NC3=O)C(=O)N[C@H]4C(=O)N[C@H]3C(=O)N[C@@H]2C(=O)N[C@@H](C(=O)O)c2cc(O)cc(O[C@H]4O[C@H](CO)[C@@H](O)[C@H](O)[C@@H]4O)c2-c2cc3ccc2O)O[C@H](CO)[C@@H](O)[C@@H]1O,5.09%,
O=C(Nc1ccccc1)Nc1ccc(-c2ccc(C(=O)[C@@H]3CCC[C@H]3C(=O)O)cc2)cc1,-12.4%,
O=C(CCCc1ccc2cccnc2n1)NCc1cc(-c2ccc(F)c(C(F)(F)F)c2)no1,-28.1%,
O=C(/C=C/N1C[C@H]2C[C@@H]1CN2c1ccccn1)c1ccccc1O,-45.7%,
C=C1C[C@H]2C=Nc3cc(OCCCOc4cc5c(cc4OC)C(=O)N4CC(=C)C[C@H]4C=N5)c(OC)cc3C(=O)N2C1,21.5%,
COc1ccc([C@@H](O)[C@@H](C)Oc2ccc([C@H]3O[C@H](c4ccc(O[C@H](C)[C@H](O)c5ccc(OC)c(OC)c5)c(OC)c4)[C@H](C)[C@H]3C)cc2OC)cc1OC,-36.8%,
CCNC(=O)Nc1ccc(Oc2ncnc(N)c2/C=N/OC)cc1Cl,-6.93%,
